# This is part of a sample that, as a whole, favours compounds with a hit. Of some 83,000 tested, about 20% had one in any assay.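 The endpoint reported here, percent growth, reads 100 for growth as untreated, 0 for no net growth and -100 for all cells dead.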 A number with no mark means an inactive call. The source made the active and inactive calls. How the source made its calls: active means growth percent below 10; inactive means the rest.
# What was measured:
# Test in all cases: NCI-60 one-dose screen, 48 h (100 = growth as untreated, 0 = no growth, -100 = all killed)
# Conditions in all cases: 10 µM unless noted
# NCI-H23 lung = test system: NCI-H23 lung
# NCI-H226 lung = test system: NCI-H226 lung
# NCI-H322M lung = test system: NCI-H322M lung
# HOP-62 NSCLC = test system: HOP-62 NSCLC
# NCI-H460 lung = test system: NCI-H460 lung
# HOP-92 NSCLC = test system: HOP-92 NSCLC
# NCI-H522 lung = test system: NCI-H522 lung
# A549/ATCC NSCLC = test system: A549/ATCC NSCLC
# 786-0 renal = test system: 786-0 renal
# COLO 205 colon = test system: COLO 205 colon
# DU-145 prostate = test system: DU-145 prostate
# K-562 leukemia = test system: K-562 leukemia
# MALME-3M melanoma = test system: MALME-3M melanoma
# MDA-MB-231 breast = test system: MDA-MB-231 breast
# RXF 393 renal = test system: RXF 393 renal
# SF-268 CNS = test system: SF-268 CNS
# SF-295 CNS = test system: SF-295 CNS
# SF-539 CNS = test system: SF-539 CNS
# UACC-257 melanoma = test system: UACC-257 melanoma
# M14 melanoma = test system: M14 melanoma
Compound,growth (NCI-H23 lung),growth (NCI-H226 lung),growth (NCI-H322M lung),growth (HOP-62 NSCLC),growth (NCI-H460 lung),growth (HOP-92 NSCLC),growth (NCI-H522 lung),growth (A549/ATCC NSCLC),growth (786-0 renal),growth (COLO 205 colon),growth (DU-145 prostate),growth (K-562 leukemia),growth (MALME-3M melanoma),growth (MDA-MB-231 breast),growth (RXF 393 renal),growth (SF-268 CNS),growth (SF-295 CNS),growth (SF-539 CNS),growth (UACC-257 melanoma) [%],growth (M14 melanoma)
Nc1c2c(nc3ccc(Cl)cc13)CC(c1ccccc1)CC2=O (centres undefined),58.6%,85%,62.1%,53.9%,15.2%,84.6%,41.1%,56.7%,55.1%,39.3%,63.9%,18%,40.3%,66.8%,55.8%,64.1%,24.5%,38.5%,64,13.9%
O=C(Nc1ccc(/C=C2\SC(=O)N(Cc3ccc(OC(F)(F)F)cc3)C2=O)cc1)c1ccc(Cl)c([N+](=O)[O-])c1,80.8%,83.4%,42.7%,57.8%,94.6%,86.4%,83%,85%,99.6%,55.1%,72.7%,46.4%,98.4%,53.2%,83.5%,62.7%,96.1%,77.2%,80.1,104%
CC1=NN(c2ccc(S(=O)(=O)O)cc2Cl)C(=O)C1,92.5%,101%,112%,90%,103%,91.7%,97.4%,99.7%,97.6%,112%,162%,115%,129%,102%,108%,127%,105%,92.9%,110,96.1%
CN(C)c1ccc(-c2ccc(-c3ccc(C(=N)N)c(F)c3)s2)cc1,-67.1% (active),-60.1% (active),0.0772% (active),-75.2% (active),-77.5% (active),-79.4% (active),-61.4% (active),-83.2% (active),-93.7% (active),-74.7% (active),-93.7% (active),-34.3% (active),71.3%,-78.4% (active),-83.2% (active),-56.9% (active),-88.1% (active),-93% (active),111,97.5%
CC1(C)CC[C@]2(C(=O)Nc3ccccn3)CC[C@]3(C)C(=CC[C@@H]4[C@@]5(C)C/C(=C/c6ccncc6)C(=O)C(C)(C)[C@@H]5CC[C@]43C)[C@@H]2C1,34.4%,28.1%,62.6%,70.9%,6.3% (active),43.4%,40.1%,26.6%,44.2%,2.97% (active),33.9%,11%,-2.79% (active),48.8%,-21.5% (active),72.5%,30.8%,16.2%,48.4,20.6%
O=C(N/N=C/c1ccccc1SSc1ccccc1/C=N/NC(=O)c1ccccc1)c1ccccc1,33.5%,44.8%,46.5%,20.2%,10% (active),59.6%,54%,49.6%,23.6%,6.05% (active),35.3%,18.3%,48.9%,44.7%,34.2%,32%,38.2%,26.9%,45.1,12.9%
COc1ccc(-c2nc(SCC(=O)Nc3ccc(C(C)=O)cc3)[nH]c(=O)c2C#N)cc1,97.2%,91%,101%,101%,111%,98.3%,67.9%,85.3%,94.7%,115%,106%,98.8%,103%,95.2%,108%,101%,95.1%,97.6%,84.7,87.6%
C=C(C)[C@@H]1CC[C@]2(C(=O)O)CC[C@]3(C)[C@H](CC[C@@H]4[C@@]5(C)C/C(=C/c6cccc(I)c6)C(=O)C(C)(C)[C@@H]5CC[C@]43C)[C@@H]12,20.3%,31.5%,37.2%,21.8%,11.8%,16%,10%,17.2%,25%,28%,28.7%,12.5%,53.3%,56%,51.9%,25.5%,26.7%,48.3%,20.7,30.3%
Cc1cc2nc3c4cc(N)ccc4n(CCN(C)C)c3nc2cc1C,6.58% (active),1.78% (active),7.13% (active),19%,0.661% (active),37.6%,13.2%,5.34% (active),26.2%,-18.5% (active),12.6%,5.75% (active),-16.6% (active),7.84% (active),15.3%,29.7%,1.26% (active),10.5%,11.9,7.08% (active)
COc1cc(/C=C/c2cc(/C=C/c3ccc(O)c(OC)c3)n(-c3ccc(Cl)cc3)c(=O)n2)ccc1O,93.7%,91.3%,82%,90.1%,92.3%,88.6%,91.3%,98.1%,92.6%,91.3%,91.7%,72.6%,100%,60.3%,90.7%,76.1%,97.3%,78.1%,97,88.3%
NCCn1cc(-c2nc(-c3c[nH]c4ncccc34)cs2)c2cc(F)ccc21,76.7%,74.5%,76.9%,73.6%,51.3%,49.1%,90.7%,61.7%,87.5%,49.2%,93.9%,22.6%,78.6%,63.9%,86.7%,82.1%,96.7%,82.7%,93.8,86.2%
CC(c1ccccc1)N1C(=O)C(C2SC(=S)N(C(C)c3ccccc3)C2=O)SC1=S (centres undefined),96.1%,99.9%,93.1%,97.5%,82.5%,83.7%,77.5%,82.3%,96.2%,85.7%,95.1%,57.9%,69.9%,73.4%,85.6%,92.2%,98.6%,50.6%,81.7,69.8%
C[C@H]1[C@@H]2[C@H]3CC[C@@H]4[C@@]5(C)Cc6c([nH]c7ccccc67)C(C)(C)[C@@H]5CC[C@@]4(C)[C@]3(C)CC[C@]23CO[C@]1(C)[C@@H](C(=O)/C=C/c1ccccn1)C3,91.7%,101%,112%,109%,98.3%,67.2%,92.1%,89.4%,106%,102%,102%,72.5%,106%,85%,89.3%,88.8%,99.4%,84.9%,103,93.6%
CCc1nnc(NC(=O)c2ccoc2COc2ccccc2)s1,57.9%,74.3%,86.9%,56.3%,27%,74.8%,38.6%,62.1%,72.2%,44.2%,75.4%,12.3%,47.5%,55.9%,54.2%,66.7%,36.1%,43.5%,76.9,11.7%
COc1ccc(-c2cc(-c3cccs3)n(N=O)c(=O)c2C#N)cc1,89.1%,99.8%,106%,93.8%,102%,63.8%,93%,100%,93.5%,119%,119%,34.3%,127%,100%,96.3%,110%,102%,96.5%,101,116%
C[C@]12CC[C@@H]3c4ccc(O)cc4CC[C@H]3[C@@H]1C[C@H](O)[C@@H]2O,91.2%,85%,88.7%,94.2%,95.2%,99.2%,98.3%,97.9%,106%,102%,94.9%,118%,95.8%,94.4%,86.9%,89.8%,92.5%,92.1%,–,90.9%

# Source: PubChem BioAssay (NCI)
